Screening data deposited in PubChem BioAssay by NMMLSC.
This is a sample that favours compounds with a hit; in the whole collection about 1.1% have one here.
CIT2-GFP yeast – alters CIT2-GFP fluorescence in TOR pathway yeast screen; S. cerevisiae CIT2-GFP strain, flow cytometry, 3 h; 100 means same as DMSO wells; GFP response vs DMSO, % at 10 µM; 0.065% of 320,000 active;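 active means GFP response relative to DMSO above a set limit, near the screen mean plus 3 SD, cut at about 150% in these data; inconclusive means Fewer than 70 cells measured for a yeast strain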;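 further: ratio of well median GFP fluorescence to mean of DMSO wells on the plate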
AGP1-GFP MLPCN – modulators of TOR pathway AGP1-GFP in S. cerevisiae | S. cerevisiae AGP1-GFP multiplex flow cytometry, 3 h; GFP as percent of DMSO wells | GFP response vs DMSO, % at 10 µM | 0.02% of 320,000 active;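 active means GFP response relative to DMSO above a set limit, near screen average plus 3 SD, cut at about 150% in these data; inconclusive means fewer than 70 cells counted for the yeast strain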;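 further: median GFP channel fluorescence of the gated AGP1 strain per well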
MEP2 TOR yeast – alters MEP2-GFP fluorescence in TOR pathway yeast screen. AID 2016. 0.51% of 330,000 active. S. cerevisiae MEP2-GFP strain, flow cytometry GFP, 3 h; 100% = DMSO control level. GFP response vs DMSO, % at 10 µM;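 active means GFP response versus DMSO above a set limit, roughly screen mean plus 3 SD, cut at about 180% in these data; inconclusive means fewer than 70 cells counted for a yeast strain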;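 further: median GFP fluorescence of the barcode-gated MEP2-GFP cells per well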
LAP4-GFP MLPCN – alters LAP4-GFP fluorescence in TOR pathway yeast screen. S. cerevisiae LAP4-GFP multiplex, flow cytometry GFP, 3 h; median GFP as percent of DMSO wells. GFP response vs DMSO, % at 10 µM. 0.34% of 320,000 active. AID 2023;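 active means GFP response vs DMSO above a set limit, about the screen mean plus 3 SD, cut at about 150% in these data; inconclusive means under 70 cell events counted for the yeast strain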
RPL19A-GFP yeast – modulators of TOR pathway RPL19A-GFP in S. cerevisiae | S. cerevisiae RPL19A-GFP strain, flow cytometry, 3 h; stronger effect = lower value | percent response vs DMSO, % at 10 µM | AID 2025 | 0.3% of 330,000 active;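 active means percent response vs DMSO below 50%; inconclusive means fewer than 70 events counted for the yeast strain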;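 further: median channel GFP fluorescence of the barcoded RPL19A-GFP strain; ratio of sample median GFP to plate DMSO average so 100% = DMSO; lower means less RPL19A-GFP as with rapamycin TOR inhibition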
VLA-4 inh – inhibition in a human VLA-4 binding assay; AID 2557; P13612; inhibition, % (about 7 µM as worked out from the volumes in the protocol); VLA-4 expressing cells, ligand binding flow cytometry; 0.2% of 330,000 active; in the data active means inhibition above about 50%
* = called active by the depositor; ? = inconclusive; · = not tested or not shown; [ ] = another dose, or the depositor's remark.

SMILES	CIT2-GFP yeast	AGP1-GFP MLPCN	MEP2 TOR yeast	LAP4-GFP MLPCN	RPL19A-GFP yeast	VLA-4 inh
CNc1sc(C(=O)c2ccc(F)cc2)c(N)c1-c1nc2ccccc2s1	?	42	97	153*[may fluoresce violet]	96	-60
CN1CCN(C(c2ccc(C(F)(F)F)cc2)c2cc(Cl)c3cccnc3c2O)CC1 (centres undefined)	?	?	162	202*[may fluoresce violet]	57	2
O=C(c1ccc2c(c1)OCO2)N1CCC(Cc2ccccc2)CC1	?	?	273*[may fluoresce violet]	112	26*[may fluoresce violet]	5
COc1ccc(C2=CC3=C(Br)C(=O)C(C)(OC(=O)c4ccc(Cl)nc4)C(=O)C3=CO2)cc1 (centres undefined)	?	6	84	59	21*[may fluoresce violet]	-17
Cc1ccc(OCCN2CCN(C(=O)CCC(=O)Nc3nnc(CC(C)C)s3)CC2)cc1	?	?	355*[may fluoresce violet]	77	43*[may fluoresce violet]	-9
Cc1cccc(N2CCN(C(=O)COc3ccc4ccc(=O)oc4c3)CC2)c1C	?	14	123	84	42*[may fluoresce violet]	12
CCOC(=O)N1CCN(c2nc3ccc(C(=O)c4ccccc4)cc3n3cnnc23)CC1	103	99	95	113	94	-9
CCCOc1ccc(/C=c2\sc3ncnn3c2=O)cc1	91	90	86	105	92	1
c1ccc(-c2nc(N3CCCCCC3)nc(-n3ccnc3)n2)cc1	90	82	103	130	101	-6
Cc1c(NC(=O)Nc2cccc(C(F)(F)F)c2)c(=O)n(-c2ccccc2)n1C	108	107	102	100	103	-9
CCCCNC(=O)c1cc2c(=O)n3cccc(C)c3nc2n(CCN2CCOCC2)c1=N	?	?	231*[may fluoresce violet]	75	43*[may fluoresce violet]	0
Cc1ccc(SC(=O)c2c(C)noc2-c2cc(C)on2)cc1	90	108	105	155*	97	11
O=C(CSc1nnc(-c2ccccc2F)o1)Nc1ccc(N2CCOCC2)cc1	90	97	97	101	96	8
Cc1cc(C(=O)Nc2cc(S(C)(=O)=O)ccc2Cl)c(C)o1	91	100	101	105	95	0
COc1ccc(Cl)cc1NC(=O)NCc1ccc2c(c1)OCO2	101	105	104	106	104	-4
CC(=O)N[C@@H](CC(=O)N[C@H](CCC(=O)O)C(=O)O)C(=O)O	?	16	528*[may fluoresce violet]	100	47*[may fluoresce violet]	35
CCOC(=O)c1cc2c(N)c(C(=O)c3ccc(Br)cc3)sc2[nH]c1=O	100	95	101	96	95	-5
Cc1cccc(NC(=O)Cn2cc(C=O)c3ccccc32)c1	100	102	106	98	106	7
CCOC(=O)[C@H]1[C@H]2COc3ccc(OC)cc3[C@H]2N2C(=O)CNC(=O)[C@@]12C	99	93	91	89	92	6
N#CC12COC3(CCCCC3C1(C#N)C#N)OC2=N (centres undefined)	?	?	182*[may fluoresce violet]	81	48*[may fluoresce violet]	29
Nc1ccc(-c2nc3ccc(N)cc3s2)cc1	?	25	290*[may fluoresce violet]	97	90	-29
Nc1c(Cl)cc(C2=NCCn3c2c2ccc(C(F)(F)F)cc2[n+]3[O-])cc1Cl	102	98	104	100	101	-5
Cc1cccc(NC(=O)Cn2c(=O)oc3ccccc32)n1	106	99	106	101	101	-1
CCOc1ccccc1NC(=O)C(OC(=O)c1cnccn1)c1ccccc1 (centres undefined)	86	96	96	90	90	0
Cc1nc2ccc(Br)cn2c1C(=O)N/N=C\c1ccccc1Cl	124	126	248*	135	86	10
O=C(Nc1ccccc1N1CCN(C(=O)c2ccc(Cl)cc2)CC1)c1ccc([N+](=O)[O-])o1	82	97	103	115	95	4
Cc1ccc2c(C)c(C(=O)Nc3ccc(S(=O)(=O)Nc4onc(C)c4C)cc3)oc2c1	95	101	103	107	96	-8
CC(C)NC(=O)CSCc1cccc(Br)c1	96	104	102	101	100	19
COc1cccc(C(=O)Nc2ccc3nc(N4CCN(c5ncccn5)CC4)cc(C)c3c2)c1OC	?	?	272*[may fluoresce violet]	71	18*[may fluoresce violet]	3
